A selection: hits, their analogues and other compounds. The true share with any hit is near 5.1%.
KCC2 mod: modulates chloride dependent transport by human KCC2 | B-score of Tl+ flux slope (higher = more flux/activation; lower = inhibition) at 10 µM | Q9H2X9 | 190,000 compounds, 2.2% hits | AID 1456 | KCC2 cells, thallium flux FluoZin-2 fluorescence;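 active = thallium flux slope and its plate-corrected score both differing from the plate sample mean at a set confidence after two filtering rounds, in either direction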;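 also: slope of fluorescence scaled to starting intensity during 10 to 20 s after thallium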
S1P4 antagonist: antagonists of human S1P4 receptor. S1P4-expressing cells, antagonist mode, reporter read-out. inhibition, % at 4.98 µM. AID 1510. O95977. 220,000 compounds, 0.26% hits; in the data active = inhibition above about 29%;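 also: 0% = wells stimulated with agonist and 100% = vehicle wells without agonist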
ROMK mod: modulators of human ROMK potassium channel; P48048; Tet-inducible ROMK, thallium flux fluorescence; actives lie on both sides; B-score at 10 µM; 130,000 compounds, 2% hits; AID 1918;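 active = signal ratio slope over the read window, or its plate-corrected B-score, at least 3 SD from the plate mean, either direction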;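 also: B-score of the F/F0 ratio slope over 7 to 12 s after thallium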
S1P3 antagonist: blocks the human S1P3 receptor; Q99500; 170,000 compounds, 0.27% hits; CHO S1P3 NFAT-BLA reporter, FRET fluorescence, antagonist mode; AID 485; inhibition, % at 4.98 µM;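 active = inhibition above the plate cutoff, the mean inhibition of test wells on that plate plus 3 SD, cut at about 28% in these data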;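 also: cells challenged with S1P at its EC80 of 0.8 µM; blue over green emission ratio from cleaved BLA substrate after 4 h stimulation; 0% = S1P-stimulated wells and 100% = unstimulated DMSO-only wells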
RAM network inh: blocks the yeast RAM network; S. cerevisiae dse1pr::URA3 reporter, 5-FOA growth OD615, 2 d; analog-sensitive cbk1-as2 kinase mutant strain; inhibition, % at 50 µM; 190,000 compounds, 1.8% hits; AID 868;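 active = inhibition above a set limit, 3 SD over mean compound inhibition, cut at about 8.4% in these data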;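 also: 0% = DMSO-only wells with no growth and 100% = 10 µM 1-NA-PP1 full growth; inhibition rescues growth on 5-FOA so higher OD means more RAM inhibition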
S1P4 ag: activates the human S1P4 receptor; S1P4-expressing cell line, agonist reporter assay; activation, % at 4.98 µM; 220,000 compounds, 0.35% hits; AID 1509; in the data active = activation above about 11%;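 also: 0% = DMSO vehicle and 100% = reference agonist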
ROMK hit retest: human ROMK channel modulation, retest confirmation; shares compounds with ROMK mod; ROMK thallium flux, fluorescence ratio; stronger effect = lower value; normalized thallium flux (F/F0 slope) at 10 µM; 3,000 compounds, 54% hits;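 active = Flux at 10 µM at least 3 SD below or above vehicle control mean in one or both replicates; inconclusive = no clear call, values can overlap the other calls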
* hit, by the source's call; ? = inconclusive; . = not tested or not shown.

SMILES | KCC2 mod | S1P4 antagonist | ROMK mod | S1P3 antagonist | RAM network inh | S1P4 ag | ROMK hit retest
Cc1ccc(S(=O)(=O)Nc2ccccc2C(=O)NCc2cccnc2)cc1 | 0.703 | -3.5 | 2.8* | -20.3 | 2.0 | 0.0 | 0.0831
CC1CCCCC1NC(=O)CN1C(=O)CSc2cc(S(=O)(=O)N3CCCCCC3)ccc21 (stereo not given) | -3.02 | 11.9 | -4.51* | -14.6 | 2.1 | 1.4 | 0.0653*
Cc1cc(N2CCN(c3ccc([N+](=O)[O-])c4cccnc34)CC2)c2ccccc2n1 | -0.386 | -18.4 | -2.58* | -2.2 | 1.2 | 2.6 | 0.0622*
COc1ccc(C(=O)N=S2CCN(C(=O)c3ccc(Cl)cc3)CC2)cc1 | 0.0722 | 8.9 | . | 3.2 | . | 1.3 | .
COc1ccccc1OCCn1cc(/C=C(\C#N)C(=O)NCc2cccs2)c2ccccc21 | -1.03 | -7.9 | . | -1.9 | 2.7 | -0.7 | .
O=C(CSCc1ccccc1)NNC(=S)Nc1cccc(Cl)c1Cl | 3.57 | -17.8 | . | . | 4.6 | 1.0 | 0.0786
Cc1ccc(C(=O)CSc2nnc(-c3ccccc3N)n2C)cc1 | -0.551 | -19.4 | . | 0.4 | 0.9 | -1.4 | .
N#CC1=C(N)N(c2ccccc2)C(c2cccc([N+](=O)[O-])c2)C1(C#N)C#N (stereo not given) | -0.698 | -7.7 | . | . | 2.5 | -0.5 | 0.0367*
CCC(=O)N1CCN(c2ccccc2NC(=O)COc2cc(C)ccc2C(C)C)CC1 | -0.716 | 6.6 | -3.51* | 12.3 | 7.0 | -0.7 | 0.066*
CCCNc1nc(Cl)nc(NC(C)(C)C)n1 | 0.445 | -1.6 | -3.78* | -14.5 | 0.4 | 0.8 | 0.0533*
CCOc1ccccc1/C=C(\C#N)C(=O)Nc1cccc(C(=O)O)c1 | -1.61 | -3.3 | . | -3.1 | . | 0.9 | .
CCc1nnc(NS(=O)(=O)c2ccc(N/C=C/C(=O)c3ccc(OC)cc3)cc2)s1 | -0.392 | -8.1 | 4.13* | -9.0 | 3.8 | -1.6 | 0.0944
O=C(NCC1CCCO1)/C(=C\c1cccc([N+](=O)[O-])c1)NC(=O)c1ccccc1 (stereo not given) | 0.664 | 7.2 | 0.721 | -4.2 | 0.9 | -0.4 | .
Cc1cc(SCC(=O)NC(=O)c2cccn2C)nc2ccccc12 | -0.0635 | 0.0 | . | 2.6 | . | 0.4 | .
CCn1c2ccccc2c2cc(CNCc3ccc(OC)cc3OC)ccc21 | 0.408 | 1.2 | -5.11* | -2.4 | -0.4 | 7.6 | 0.0459*
CCOc1ccc(/C=N/NC(=O)CN2CCCCCCC2)cc1 | 0.0119 | 1.7 | -0.763 | -24.4 | 2.7 | -1.1 | .
Cc1ccc2cc(C=O)c(Cl)nc2c1 | -1.07 | -16.3 | 3.68* | 5.3 | -0.4 | 1.4 | 0.0834
N#C/C(=C(/O)CO/N=C/c1ccccc1Cl)c1nc2ccccc2[nH]1 | 0.762 | -10.7 | -0.0736 | -11.9 | . | 0.2 | .
Cc1cccc(OCC(=O)Nc2ccccc2N2CCCCC2)c1 | . | -3.3 | 0.498 | 1.1 | 4.0 | -0.2 | .
Cc1cc(C(=O)COC(=O)c2ccc3c(c2)OCO3)c(C)n1Cc1cccs1 | 0.363 | -15.0 | . | -0.5 | 7.0 | 4.6 | .
COc1cc(CNCCc2ccc(S(N)(=O)=O)cc2)ccc1OCc1ccc(Cl)cc1 | 0.308 | -5.4 | -2.57* | . | -0.5 | 1.7 | 0.0582*
CC(C)(C)[C@H]1C=C(C(=O)N2CCN(Cc3ccc4c(c3)OCO4)CC2)O[C@@H](OCc2ccc(CO)cc2)C1 | -1.44 | 22.6 | . | 1.0 | -1.4 | -1.1 | .
CN(/C=C/C(=C/C=[N+](C)c1ccccc1)OCCCS(=O)(=O)[O-])c1ccccc1 | 0.397 | 10.5 | -3.46* | -14.2 | 0.5 | -2.6 | 0.0558*
Clc1ccc(-c2ccc(/C=N/Nc3cc(N4CCOCC4)nc(N4CCOCC4)n3)o2)cc1 | 0.00514 | -16.9 | -4.01* | . | 2.5 | -1.4 | 0.0581*
CCOCc1nnc(NC(=O)c2c(OC)cccc2OC)s1 | . | -7.8 | 3.33* | . | -0.8 | -1.5 | ?
COc1ccc(NC(=O)c2cc3cccc(OC)c3oc2=Nc2ccc(C(=O)O)cc2)cc1OC | -0.602 | -15.7 | -4.38* | -7.4 | 0.6 | 1.8 | 0.0543*
COc1ccc(CCn2c(NN)nc3c2c(=O)[nH]c(=O)n3C)cc1 | 0.197 | -5.3 | 4.84* | 10.5 | . | 1.8 | ?
COc1ccc(OC)c(NC(=O)c2ccc(CSc3ncccn3)cc2)c1 | . | -7.0 | . | 6.3 | 2.0 | 0.8 | .
Cc1ccc(NS(=O)(=O)c2ccc3[nH]c(=O)[nH]c3c2)c(C)c1 | 0.0456 | -3.0 | 0.459 | -10.1 | 0.0 | -1.4 | .
N=c1c2c(-c3ccccc3)c(-c3ccccc3)n(Cc3ccccc3)c2ncn1CCCn1ccnc1 | 1.9 | -5.4 | -4.41* | . | 0.3 | 1.6 | 0.0496*

High-throughput results deposited in PubChem by several laboratories.
